Compounds without any hit were thinned out: in the full panel of roughly 83,000, 20% have a hit.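 Plates (96-well) were seeded with cells, treated with compound at one concentration, and incubated for 48 hours before percent growth was determined.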 Calls of active or inactive are those of the source. The calls were made as follows: active = growth percent below 10; inactive = the rest.
Each molecule was assayed on HL-60(TB) leukemia (assay: NCI-60 one-dose screen, 48 h (100 = growth as untreated, 0 = no growth, -100 = all killed)). Settings: 10 µM unless noted.

| Compound | growth |
| --- | --- |
| CCOP(=O)(OCC)OC[C@]12CCC(C)(C)CC1C1=CC[C@@H]3[C@@]4(C)CCCNC(C)(C)[C@@H]4CC[C@@]3(C)[C@]1(C)CC2 (stereo not given in full) | 34.7% (inactive) |
| CC(=O)N1C(=S)NC(=O)C1CC(C)C (stereo not given) | 106% (inactive) |
| CC/C(=C/c1c(O)cccc1OC)c1ccc2c(OC)cccc2[o+]1 | 106% (inactive) |
| COc1ccc(NC(=O)Cn2cc(CN3C(=O)c4ccc([N+](=O)[O-])cc4C3=O)nn2)cc1 | 95.1% (inactive) |
| Cn1cc(-c2nnc(N)nc2-c2cn(C)c3ccc(F)cc23)c2cc(F)ccc21 | 79.3% (inactive) |
| O=C(CN1CCN(c2cc(=O)n(-c3ccccc3)c3ccccc23)CC1)Nc1nc(-c2ccc(Cl)cc2)cs1 | 26.2% (inactive) |
| COc1ccc(-c2nc3cc(Cl)c(Cl)cc3n2CC(=O)N=Nc2c(O)[nH]c3ccc(Cl)cc23)cc1 | 59.7% (inactive) |
| COc1ccc(/C=N/NC(=O)c2c(N)nn(C)c2Nc2ccccc2)cc1 | 15.5% (inactive) |
| CCOC(=O)c1c(NC(=O)c2cccc(C(F)(F)F)c2)sc2c(CN3CCN(C)CC3)c(O)ccc12 | -31% (active) |
| COc1cc(-c2nn(C(C)(C)C)cc2-c2ccnc(NCCCNS(=O)(=O)c3ccc(F)cc3)n2)ccc1Cl | 101% (inactive) |
| CCCCc1nc2c(N)nc3ccccc3c2n1Cc1ccc(OC)cc1 | 31% (inactive) |
| COc1cc(-c2nc(-c3ccccc3)[nH]c2-c2ccnc(NCCCNS(=O)(=O)c3cccc(F)c3)n2)ccc1Cl | 55.1% (inactive) |
| COc1cc(CNC(=O)Cc2ccccc2[N+](=O)[O-])ccc1OCC(=O)NO | 118% (inactive) |
| CCN(CC)c1cn(-c2ccc(S(N)(=O)=O)cc2)nn1 | 105% (inactive) |
| COc1ccc2c(c1)C=CC1(O2)Oc2ccc(OC)cc2C=C1C (stereo not given) | -3.1% (active) |
| COc1ccc2c(c1)c(CC(=O)[Se]CC#N)c(C)n2C(=O)c1ccc(Cl)cc1 | -14% (active) |
| NC(N)=Nc1ccc(Oc2cccc(NC(N)=Nc3ccc(Br)cc3)c2)cn1 | 64.8% (inactive) |
| CCN(CC)CCOc1ccc(C(=C(C)Cc2ccc(OC)cc2)c2ccc(OCCN(CC)CC)cc2)cc1 | -42.3% (active) |
| CCNC(=O)N1CCc2cc(OC)c(OCCc3ccc(OC)c(N)c3)cc2C1c1cc(C)c(C)cc1C (stereo not given) | 22.1% (inactive) |
| O=C1/C(=C/C=C/c2ccco2)SC(=S)N1Cc1ccccc1 | 96.9% (inactive) |

| Compound | growth |
| --- | --- |
| CN(C)C(=O)c1cc(-c2ccc3ncnc(NCc4ccccc4)c3c2)cnc1N | 116% (inactive) |
| NS(=O)(=O)c1ccc(Nc2nc(N/N=C/c3ccc(C(F)(F)F)cc3)nc(Nc3ccccc3)n2)cc1 | 48.9% (inactive) |
| O=C1[C@H]2Cc3c([nH]c4ccccc34)[C@@H](c3c(Cl)cccc3Cl)N2C(=O)CN1C1CCN(Cc2ccccc2)CC1 | 65.7% (inactive) |
| IP(CCCSc1n(Cc2ccc3ccccc3c2)c(-c2ccccc2)c(-c2ccccc2)[n+]1Cc1ccc2ccccc2c1)(c1ccccc1)(c1ccccc1)c1ccccc1 | -29.1% (active) |
| CCNC(=O)N1CCc2cc(OC)c(OCCc3ccc(OC)cc3)cc2C1c1ccc(Cl)cc1C (stereo not given) | 12.2% (inactive) |
| O=C(CN1CCN(c2cc(=O)n(-c3ccccc3)c3ccccc23)CC1)Nc1ccc([N+](=O)[O-])cc1 | 85% (inactive) |
| COc1ccc([C@@H]2c3[nH]c4ccccc4c3C[C@H]3C(=O)N(C4CCN(CC5CCCCC5)CC4)CC(=O)N23)c(OC)c1 | 47.7% (inactive) |
| O=C(CCn1c[n+](CC(=O)c2ccc(-c3ccccc3)cc2)c2ccccc21)Nc1cccc2cccnc12 | -42.3% (active) |
| COc1ccccc1NC1=C(Cl)C(=O)c2nc(C)ccc2C1=O | -48% (active) |
| O=C1CCCc2nc(Nc3ccc(S(=O)(=O)Nc4ccc([N+](=O)[O-])cc4)cc3)ncc21 | 110% (inactive) |
| CN1CCN(c2ccc(C(=O)Nc3cccc(-c4cn(-c5ccc(S(N)(=O)=O)cc5)nn4)c3)cc2C(F)(F)F)CC1 | 77% (inactive) |
| Cc1sc2nc(NCc3ccccc3Cl)[nH]c(=O)c2c1C | 75.1% (inactive) |
| CN(C)CCn1c2ccc(N)cc2c2nc3ccccc3nc21 | 12% (inactive) |
| CN1C(=O)N(C)C2C1NN=c1s/c(=C\c3ccccn3)c(=O)n12 (stereo not given) | 101% (inactive) |
| O=C(NCCCCCCNC(=O)c1c2c(nc3ccccc13)-c1cccnc1SC2)c1c2c(nc3ccccc13)-c1cccnc1SC2 | 24% (inactive) |
| O=C(Nc1ccc(F)c(F)c1)c1cc(-c2ccc(F)cc2F)ccc1O | -30.8% (active) |
| CCO/C=N/C1=C(C#N)C(c2ccc(F)cc2)c2sc3c(CC)cccc3c2O1 (stereo not given) | -19.1% (active) |
| O=C(Nc1ccc(F)cc1)c1cc(-c2ccc(F)cc2F)ccc1O | 0.532% (active) |
| CS(=O)(=O)c1ccc2c(c1)c1c(n2S(=O)(=O)c2ccc(Cl)cc2)CCCC1 | 4.55% (active) |
| Cc1[nH]nc2ccc(-c3nc4cnc(N5CCN(C)CC5)cn4c3Nc3ccc(F)cc3Br)cc12 | -29.6% (active) |
